# Bioassay records as filed in PubChem BioAssay.
# Shown is part of a subset that was picked to be rich in hits.
# 14-3-3 PPI = modulators of human 14-3-3 gamma - Raf peptide interaction; P61981; FP, 14-3-3gamma / TMR-pS259-Raf peptide binding; AID 422; inhibition, % at 40 µM; hit rate 0.19% among 160,000; in the data active = inhibition above about 30%;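 note: 0% = protein plus tracer without compound and 100% = blank with tracer alone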
# Target sequence (P61981 whole entry, looked up): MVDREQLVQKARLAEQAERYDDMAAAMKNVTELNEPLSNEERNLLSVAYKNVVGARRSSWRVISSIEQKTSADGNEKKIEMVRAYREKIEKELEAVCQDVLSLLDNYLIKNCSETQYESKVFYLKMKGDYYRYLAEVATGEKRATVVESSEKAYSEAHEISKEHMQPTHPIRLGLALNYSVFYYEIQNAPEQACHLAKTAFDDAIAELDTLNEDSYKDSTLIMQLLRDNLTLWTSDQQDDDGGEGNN
# * hit, by the source's call.
SMILES,14-3-3 PPI
CNc1c(C(=O)O)ccc2c1C(=O)c1ccccc1C2=O,-149
CCc1ccc(NS(=O)(=O)c2ccc3[nH]cc(C(=O)NCc4ccc(C)cc4)c(=O)c3c2)cc1,-15
CCCCSc1nnc2c(n1)OC(c1cccnc1)Nc1ccc(Br)cc1-2 (stereo unspecified),-34
COCCCNC(=O)c1c[nH]c2ccc(S(=O)(=O)N(C)c3c(C)cccc3C)cc2c1=O,-10
O=C(CCNC(=O)c1ccc(Br)o1)NCc1ccccc1Cl,1
COc1ccc(C(=O)Oc2ccc(C(C)=O)cc2)c(OC)c1,38*
CCOc1ccc2[nH]c(=O)c(CN(Cc3ccccc3)C(=O)N3CCCC3)cc2c1,-8
Oc1c(-c2ccc(F)cc2)c2nc3ccccc3nc2c2ccccc12,53*
COCCCNC(=O)CSc1ccc2c3c(cccc13)C(=O)c1ccccc1-2,105*
COc1ccc(Cl)cc1NC(=O)c1n[nH]c(=O)c2ccccc12,-1
O=C1C=C(C(F)(F)F)c2ccc(NC3CCCCC3)c3cccc1c23,131*
Fc1ccccc1C1C=C(c2ccc(Br)s2)Nc2nc3ccccc3n21 (stereo unspecified),-107
CCCn1c(=N)c(C(N)=S)cc2c(=O)n3cccc(C)c3nc21,-6
CC(C(=O)N(Cc1ccccc1)Cc1ccccc1)N1C(=O)c2ccccc2C1=O (stereo unspecified),-13
Oc1ccc2ccccc2c1C=Nc1nc2c(s1)CCCC2,36*
O=C(NC(=O)C1CCNCC1)c1cccc(N2CCCC2=O)c1,-8
Cc1c(C(=O)N2CCCC2)sc2ncn(Cc3ccccc3F)c(=O)c12,-20
CSc1nnc2c(n1)OC(c1ccccc1O)Nc1ccccc1-2 (stereo unspecified),1
Cc1cccc(-n2ccnc2SCC(=O)N2CCc3ccccc32)c1C,0
O=C(O)c1cccc(NSc2ccccc2[N+](=O)[O-])c1,-21
CCN(CC)C(=O)C[n+]1ccc(C(N)=O)cc1,-1
COc1ccccc1C(=O)Oc1c(Sc2ccccc2[N+](=O)[O-])c(C)nn1-c1ccccc1,1
CCC(=O)Nc1cccc(-c2cn3cccc(C)c3n2)c1,31*
CC(=O)c1c(C)[nH]c(C(=O)Nc2cc(C)ccc2C)c1C,-8
CCCCn1c(=NC(=O)c2ccc(-c3ccccc3)cc2)c(C(=O)OCC)cc2c(=O)n3ccccc3nc21,-3
SMILES,14-3-3 PPI
COc1ccccc1C1/C(=C(\O)c2ccc(Cl)cc2)C(=O)C(=O)N1CCCn1ccnc1 (stereo unspecified),6
O=C(c1c[nH]c2ccc(S(=O)(=O)N3CCCCC3c3cccnc3)cc2c1=O)N1CCCC1 (stereo unspecified),-9
O=C1c2cccc3c(NCCO)ccc(c23)C(=O)N1c1ccc(Cl)cc1,140*
CCCOc1cccc(C2C3=C(CC(C)(C)CC3=O)Nc3ccccc3N2C(=O)C(F)(F)F)c1 (stereo unspecified),-5
Cc1cccc(N2CCN(C(=O)C3CCC(Cn4c(=S)[nH]c5ccccc5c4=O)CC3)CC2)c1C (stereo unspecified),-8
CCN(CC)Cc1c(O)c(Cl)cc2c(C)cc(=O)oc12,63*
CC1(C)CC(=O)C2=C(C1)Nc1nc(SCc3cccc(F)c3)[nH]c(=O)c1C2c1ccc(Br)cc1 (stereo unspecified),-11
CSc1nnc2c(n1)OC(c1ccc(Br)s1)Nc1ccccc1-2 (stereo unspecified),-18
O=C1C(=O)N(CCCn2ccnc2)C(c2ccncc2)/C1=C(\O)c1ccc(F)cc1 (stereo unspecified),0
O=[N+]([O-])c1cc(S(=O)(=O)C(Cl)(Cl)Br)ccc1NC1CCCCC1,-8
CC(=O)Nc1ccccc1C(=O)C(=O)Nc1ccc(C(=O)NC2CCCCC2)cc1,-4
Cc1ccc(-c2ccccc2)n1-c1ccc(O)c(C(=O)O)c1,-39
CC1CCCC(C)N1C(=O)c1ccc2c(c1NCCO)C(=O)c1ccccc1C2=O (stereo unspecified),-268
NC(=O)c1c(NC(=O)c2ccc(Cl)cc2)sc2c1CCCC2,40*
CCc1ccc(NC(=O)C2CC(=O)N(c3ccc(OC)cc3)C2c2ccc(OC)cc2)cc1 (stereo unspecified),-14
C[C@H](Cc1ccc(O)c(O)c1)[C@@H](C)Cc1ccc(O)c(O)c1,-10
CC(=O)Oc1c(C)cc(O)c2ccccc12,3
O=[N+]([O-])c1cccc(S(=O)(=O)Nc2ccc(Br)cn2)c1,-9
CSC1=NC(=Cc2ccc(N(C)C)cc2)C(=O)S1,125*
Cc1cc(NC(=O)Cn2c(=O)n(Cc3ccco3)c(=O)c3cc(Cl)ccc32)n[nH]1,-2
